Measurements: the supplement of paper PMC12350171
Where a name gives a salt, the structure may show the parent alone.

tested on: Haemophilus parainfluenzae; experiment: growth AUC normalised to DMSO control (fraction of control); higher = less growth inhibition, active = hit call of the paper; settings: 20 µM;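 active = AUC significantly below DMSO controls by Student t-fit with adjusted P under 0.01; inactive = not significantly reduced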
Outline: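 Three biological replicates were carried out, with OD578 read hourly for 24 h. Before inoculation at a starting OD578 of 0.01, pathogens were passaged anaerobically twice; plates were pre-reduced mGAM containing 20 μM compound and 1% DMSO, sealed with breathable membranes, and the Haemophilus parainfluenzae medium carried added hemin and NAD. Area under each growth curve was calculated by the trapezoidal rule up to the exponential-to-stationary transition and normalised to DMSO controls on the same plate.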

SMILES | growth AUC normalised to DMSO control
CC(=O)[C@@]1(O)CC[C@H]2[C@@H]3C[C@H](C)C4=CC(=O)C=C[C@]4(C)[C@@]3(F)[C@@H](O)C[C@@]21C [Fluorometholone] | 1 (inactive)
Nc1c(Br)cc(Br)cc1CN[C@H]1CC[C@H](O)CC1 [Ambroxol hydrochloride] | 0.988 (inactive)
CC1=C(C(=O)O)N2C(=O)[C@@H](NC(=O)[C@H](N)c3ccc(O)cc3)[C@H]2SC1 [Cefadroxil] | 0.949 (inactive)
c1ccc2[nH]c(-c3cscn3)nc2c1 [Tiabendazole] | 1.06 (inactive)
NC(CO)C(=O)NNCc1ccc(O)c(O)c1O (stereo not drawn) [Benserazide hydrochloride] | 1.05 (inactive)
O=C1c2c(O)cccc2Cc2cccc(O)c21 [Anthralin] | 1.39 (inactive)
C[C@@H](O)[C@H]1C(=O)N2C(C(=O)O)=C(SCCNC=N)C[C@H]12 [Imipenem] | 1.01 (inactive)
C[C@H](O)C(=O)Nc1c(I)c(C(=O)NC(CO)CO)c(I)c(C(=O)NC(CO)CO)c1I [Iopamidol] | 1.07 (inactive)
CCN(CC)C(=O)N1CCN(C)CC1 [Diethylcarbamazine citrate] | 0.978 (inactive)
CC1(C)OC(=O)NC1=O [Dimethadione] | 1 (inactive)
CCOC(=O)n1ccn(C)c1=S [Carbimazole] | 0.99 (inactive)
C[C@@H]1[C@H](O)[C@@H](C)/C=C/C=C/C=C/C=C/C=C/C=C/C=C/[C@H](O[C@@H]2O[C@H](C)[C@@H](O)[C@H](N)[C@@H]2O)C[C@@H]2O[C@](O)(C[C@@H](O)C[C@@H](O)[C@H](O)CC[C@@H](O)C[C@@H](O)CC(=O)O[C@H]1C)C[C@H](O)[C@H]2C(=O)O [Amphotericin B] | 1.09 (inactive)
OCCN1C[C@H](O)[C@@H](O)[C@H](O)[C@H]1CO [Miglitol] | 0.925 (inactive)
COc1cc(C)nc(-n2nc(C)cc2OC)n1 [Epirizole] | 0.999 (inactive)
CC1(C)S[C@@H]2[C@H](NC(=O)[C@H](C(=O)O)c3ccsc3)C(=O)N2[C@H]1C(=O)O [Ticarcillin sodium] | 0.0663 (active)
Nc1nc(=O)[nH]cc1F [Flucytosine] | 0.95 (inactive)
CCC1(c2ccccc2)NC(=O)N(C)C1=O (stereo not drawn) [Mephenytoin] | 1.04 (inactive)
CO[C@H]1/C=C/O[C@@]2(C)Oc3c(C)c(O)c4c(O)c(c5c(nc6cc(C)ccn65)c4c3C2=O)NC(=O)/C(C)=C\C=C\[C@H](C)[C@H](O)[C@@H](C)[C@@H](O)[C@@H](C)[C@H](OC(C)=O)[C@@H]1C [Rifaximin] | 0.026 (active)
Nc1nc(=S)c2ncn([C@@H]3O[C@H](CO)[C@@H](O)[C@H]3O)c2[nH]1 [Thioguanosine] | 0.973 (inactive)

SMILES | growth AUC normalised to DMSO control
CN(C/C=C/c1ccccc1)Cc1cccc2ccccc12 [Naftifine hydrochloride] | 0.977 (inactive)
CC(C)C(=O)Nc1ccc([N+](=O)[O-])c(C(F)(F)F)c1 [Flutamide] | 1.09 (inactive)
CC1c2cccc(O)c2C(O)=C2C(=O)C3(O)C(O)=C(C(N)=O)C(=O)C(N(C)C)C3C(O)C21 (stereo not drawn) [Doxycycline hydrochloride] | 0.0238 (active)
CC(C)C(=O)c1c(C(C)C)nn2ccccc12 [Ibudilast] | 0.811 (inactive)
CN(C)CC/C=C1/c2ccccc2Sc2ccc(Cl)cc21 [Chlorprothixene hydrochloride] | 0.887 (inactive)
Nc1ccc(C(=O)NCC(=O)O)cc1 [Aminohippuric acid] | 1 (inactive)
Cn1c(=O)c2c(ncn2CC(O)CO)n(C)c1=O (stereo not drawn) [Diprophylline] | 0.994 (inactive)
CC(=O)O[C@]1(C(C)=O)CC[C@H]2[C@@H]3C=C(C)C4=CC(=O)CC[C@@H]4[C@H]3CC[C@@]21C [Nomegestrol acetate] | 0.976 (inactive)
CC(=O)NCCCS(=O)(=O)O [Acamprosate calcium] | 0.988 (inactive)
CO[C@H]1/C=C/O[C@@]2(C)Oc3c(C)c(O)c4c(O)c(c(/C=N/N5CCN(C)CC5)c(O)c4c3C2=O)NC(=O)/C(C)=C\C=C\[C@H](C)[C@H](O)[C@@H](C)[C@@H](O)[C@@H](C)[C@H](OC(C)=O)[C@@H]1C [Rifampicin] | 0.0335 (active)
COc1ccc(C2CNC(=O)C2)cc1OC1CCCC1 (stereo not drawn) [Rolipram] | 0.952 (inactive)
CCN(CCCc1ccccc1)CCCc1ccccc1 [Alverine citrate salt] | 0.925 (inactive)
CC12CC3CC(C)(C1)CC(N)(C3)C2 [Memantine hydrochloride] | 0.986 (inactive)
CN(C)C(=O)C(CCN1CCC(O)(c2ccc(Cl)cc2)CC1)(c1ccccc1)c1ccccc1 [Loperamide hydrochloride] | 1 (inactive)
CN(C)CCN(Cc1ccc(Cl)cc1)c1ccccn1 [Chloropyramine hydrochloride] | 1.03 (inactive)
CCCc1cc(C(N)=S)ccn1 [Prothionamide] | 1.04 (inactive)
Nc1ccc(S(=O)(=O)c2ccc(N)cc2)cc1 [Dapsone] | 1 (inactive)
CC(C)NC(=N)NC(=N)Nc1ccc(Cl)cc1 [Proguanil hydrochloride] | 0.973 (inactive)
COc1ccc2cc([C@@H](C)C(=O)O)ccc2c1 [(R) Naproxen sodium salt] | 1.1 (inactive)
